The list is not random: actives were taken first. Their share in the collection is about 4%.
D1 ag: activates the human D1 dopamine receptor | activation, % at 2 µM | HEK293 T-REx D1 cells, calcium flux, agonist mode | P21728 | AID 504660 | 360,000 compounds, 1% hits; note: 0% is about no effect
Target sequence (P21728 whole entry, looked up): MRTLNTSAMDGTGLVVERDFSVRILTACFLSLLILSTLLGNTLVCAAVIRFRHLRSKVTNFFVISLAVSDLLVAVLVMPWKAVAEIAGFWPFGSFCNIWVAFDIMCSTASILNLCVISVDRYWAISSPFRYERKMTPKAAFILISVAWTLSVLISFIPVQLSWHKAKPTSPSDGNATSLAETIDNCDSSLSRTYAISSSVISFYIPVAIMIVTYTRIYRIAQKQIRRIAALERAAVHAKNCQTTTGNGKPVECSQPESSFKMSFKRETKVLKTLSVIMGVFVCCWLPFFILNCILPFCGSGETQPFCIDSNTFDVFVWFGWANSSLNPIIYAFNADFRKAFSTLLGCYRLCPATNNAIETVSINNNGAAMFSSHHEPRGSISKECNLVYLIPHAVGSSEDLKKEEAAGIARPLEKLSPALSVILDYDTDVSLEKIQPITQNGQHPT
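Agonism was scored from calcium flux recorded over 180 s (1 read/s) after pintool compound addition, following a 10-cycle baseline. Cells were inducible force-coupled HEK293 TREx D1, plated overnight at 30 C and loaded with no-wash calcium dye.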
TRHR PAM: TRH receptor (human) allosteric enhancement; TRHR cells, fluo-8 calcium fluorescence, EC20 TRH enhancement; enhancement, % at 2 µM; 360,000 compounds, 0.66% hits; in the data active = enhancement above about 30%; note: 0% is about no effect
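Enhancer read-out: after compound pinning and an initial kinetic agonist-mode read, an EC20 of TRH (10 nM final) was injected and fluo-8 calcium signal (Ex 480/Em 530) followed at 1 s/cycle for 100 cycles in TRHR-expressing cells.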
D1 antagonist: human D1 dopamine receptor antagonism. P21728. HEK293 TREx D1 cells, calcium flux, dopamine EC80; active compounds read low. activity change, negative = inhibition, % at 10 µM. 360,000 compounds, 3.2% hits. AID 504652; in the data active = activity change below about -30%; note: % is set by controls: 0 for no effect and ±100 for the full control effect
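Tetracycline-induced HEK293 T-REx cells with force-coupled D1 receptor were loaded with a no-wash calcium dye. Compound was added after a 10 s baseline and read kinetically for 180 s; EC80 dopamine was then added and calcium flux followed another 180 s.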
GRP78 ERSR act: inducers of ER stress response in human glioma cells. U87-MG GRP78 promoter luciferase reporter, 16 h. Potency, µM, without a hit: at the top dose activation, hits mostly activators. 420,000 compounds, 0.02% hits. AID 602332; active = well fitted activation curve with a large enough effect; note: potency is the fitted concentration of half-maximal effect; series mostly up to about 76 µM; % of control where 0% means no effect; nearly all actives have a fitted effect of over 35% in size
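Stably transfected U87-MG glioma cells carrying a GRP78-based luciferase sensor; 16 h compound incubation. Luminescence end-point read 10 min after Bright-Glo addition at room temperature.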
D1 PAM: human D1 dopamine receptor positive modulation; P21728; HEK293 TREx D1 cells, calcium flux, dopamine EC20 potentiation; potentiation, % at 10 µM; 360,000 compounds, 0.036% hits; in the data active = potentiation above about 30%; note: 0% is about no effect
TRHR ag: agonists of human TRH receptor; P34981; TRHR cells, calcium flux fluo-8, FDSS agonist mode; activation, % at 2 µM; 360,000 compounds, 0.18% hits; note: 0% is about no effect
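Steps: seed TRHR cells overnight; add fluo-8 no-wash Ca dye, RT 30 min–1.5 h; record 10 s baseline; pin-transfer compounds; monitor fluorescence 1 cycle/s for the agonist window. Calcium increases flag candidate agonists.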
Starred values were filed as active, the others as inactive; ? = inconclusive; nt = no result shown. Cut-off read from the data, not from the text of the source, unless noted: active = activation above about 30%; inactive = the rest.

SMILES	D1 ag	TRHR PAM	D1 antagonist	GRP78 ERSR act	D1 PAM	TRHR ag
O=C(CCl)c1ccc(Oc2ccc(C(=O)CCl)cc2)cc1	nt	nt	nt	-3%	nt	nt
O=C1NC(=O)N(c2ccc3c(c2)OCO3)C(=O)/C1=C\c1ccc(N2CCCCC2)o1	50*	-1	0	-1%	-2	17
CN1CCC(c2c[nH]c3ccc(O)cc23)CC1	nt	nt	nt	1%	nt	nt
CCN(CC)CCCN=C(C)c1c(O)n(-c2ccccc2)c(=O)[nH]c1=O	4	0	6	-3%	-1	1
CNC(=O)c1cccn(Cc2cc(C(F)(F)F)cc(C(F)(F)F)c2)c1=O	30*	-9	1	1%	-1	2
CN1C(=O)C(=Cc2sc(=O)n(-c3ccccc3)c2N2CCCCC2)C(=O)N(C)C1=O	67*	5	-3	2%	-4	20
Cc1cccc(-n2c(/C=C/c3cccc4ccccc34)nc3ccccc3c2=O)c1	-2	-2	1	-5%	-2	0
CN1CCN(c2ccc(C(N)=O)cc2[N+](=O)[O-])CC1	2	2	14	-3%	-3	0
COc1ccc(CN2C(=O)NC(=O)/C(=C/c3ccc(OC)c(OC)c3OC)C2=O)cc1	7	7	-35*	1%	-2	-1
CN(C)C(=O)Oc1ccc(OC(=O)N(C)C)cc1	1	7	-5	2%	-1	0
COc1ccc(CN2CCCC(C(=O)c3ccc(Cl)cc3)C2)c(OC)c1 (stereo unspecified)	11	5	-35*	-4%	-1	1
CC(=O)N1Cc2cnnn2-c2ccccc2C1C#N (stereo unspecified)	nt	nt	nt	-2%	nt	nt
CC[C@H]1OC(=O)C[C@@H](O)[C@H](C)[C@@H](O[C@@H]2O[C@H](C)[C@@H](O[C@H]3C[C@@](C)(O)[C@@H](O)[C@H](C)O3)[C@H](N(C)C)[C@H]2O)[C@@H](CC=O)C[C@@H](C)C(=O)/C=C/C(C)=C/[C@@H]1CO[C@@H]1O[C@H](C)[C@@H](O)[C@@H](OC)[C@H]1OC	nt	nt	nt	-3%	nt	nt
C#CCN(C)[C@H](C)Cc1ccccc1	3	1	11	-3%	0	0
COCCCn1c(N)c(C(=O)OC(C)COC)c2nc3ccccc3nc21 (stereo unspecified)	0	-1	-32*	-2%	-4	-2
Cc1cccc(N2C(=O)/C(=C/c3ccc(N4CCN(C)CC4)o3)C(=O)NC2=S)c1C	68*	-3	6	0%	2	20
Cc1c2ccncc2c(C)c2c1[nH]c1ccccc12	33*	-11	-24	?	-2	25
C#CCN1CCN(c2ccc(F)cc2)CC1	1	-6	9	-2%	-5	-1
CN1CCC(c2c[nH]c3ccccc23)C1 (stereo unspecified)	6	13	-32*	-1%	-5	-2
CCCCn1c(O)c(C(CC)=NCCCn2ccnc2)c(=O)[nH]c1=O	2	2	-3	-1%	0	0
CCN(CC)c1ccc(/C=C2\C(=O)NC(=O)N(Cc3ccco3)C2=O)cc1	2	1	-46*	-5%	-4	0
CNC(=S)NC1CC2CCCC(C1)N2CC(C)C (stereo unspecified)	nt	nt	nt	7%	nt	nt
O=C(c1ccc2c(c1)OCO2)C1CCCN(Cc2ccc(F)c(F)c2)C1 (stereo unspecified)	9	-3	-34*	-5%	-7	0
O=[N+]([O-])c1ccc(Sc2nc3ccccc3o2)c([N+](=O)[O-])c1	4	30*	-23	-14%	-2	-1
CCOC(=O)c1c(C)n(COCCO)c2ccc(O)cc12	2	-3	-4	-3%	3	1
CCn1c(O)c(/C=N/NC(=O)c2ccncc2)c(=O)[nH]c1=S	3	10	-31*	-7%	0	0
Nc1c(C(=O)OCc2ccccc2)c2nc3ccccc3nc2n1Cc1cccs1	2	-3	-30*	0%	-4	0
CCN1CCN(S(=O)(=O)c2ccc(Cl)nc2)CC1	6	-5	-35*	-1%	-4	0
CN1C(=O)C(=Cc2cc([N+](=O)[O-])ccc2N2CCCCC2)C(=O)N(C)C1=O	-1	1	2	-4%	-3	0

High-throughput results: PubChem, National Center for Advancing Translational Sciences (NCATS)
